Several values for one entry are separate records, joined by “and”; a condition that tells them apart may be missing. Equal values may be shown once. Inconclusive results are not listed. A call without a number means that no potency is given here. Unmarked numbers belong to inactive results. Activity calls are given as the source filed them. Calls come from the whole dose curve; as a rule, active = well fitted cell-killing curve with a large enough effect; inconclusive = small, poorly fitted or top-dose-only effect, or effect the other way; inactive = no such curve, though single readings can be large or run the other way.
Assays:
[1] = Viability qHTS for spleen associated tyrosine kinase inhibitor (SYKi) naive MV4-11 cells (AID 1963823); note: nearly all actives have a fitted effect of over 40% in size
Procedure, shortened: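 qHTS, SYK inhibitor-naive MV4-11; 500 cells/well; 72 hr compound exposure, 37 C; CellTiter-Glo added, 10 min RT; luminescence read.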

[2] = Viability qHTS for spleen associated tyrosine kinase inhibitor (SYKi) drug resistant MV4-11 cells (AID 1963824); note: nearly all actives have a fitted effect of over 35% in size
Procedure, shortened: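 SYK-inhibitor-resistant MV4-11 AML cells were seeded at 500 per well onto compound and cultured 72 hours (37 °C, 5% CO2). CellTiter-Glo was then added, and after 10 min at room temperature, luminescence gave viability.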
Potency is the fitted concentration of half-maximal effect.

SMILES: O=C(CC12CC3CC(CC(C3)C1)C2)Nc1cccc2nc(NCCNCCO)ccc12
- Potency [1]: 18.6 µM (active)
- Potency [2]: 16.4 µM (active)

SMILES: COC(=O)C1=C[C@@H](O)[C@@H](O)[C@H](O[C@@H]2O[C@H](CO)[C@@H](O)[C@H](O)[C@H]2OC(=O)/C=C/c2ccccc2)C1
- Potency [1]: inactive
- Potency [2]: inactive

SMILES: CC[C@H](/C=C/[C@@H](C)[C@H]1CC[C@H]2[C@@H]3CC=C4C[C@@H](O)CC[C@]4(C)[C@H]3CC[C@]12C)C(C)C
- viability (% of control) [1]: 82.1% [at 4.97 µM]
- viability, % of control [2]: 108% [at 4.97 µM]

SMILES: C=C[C@H]1[C@H](O[C@@H]2O[C@H](CO)[C@@H](O)[C@H](O)[C@H]2O)OC=C2C(=O)N3Cc4c([nH]c5ccccc5c4=O)[C@@H]3C[C@H]21
- Potency [1]: inactive
- Potency [2]: inactive

SMILES: CC(=O)OC1C(CO)OC(O[C@H]2[C@H](OC(=O)[C@]34CCC(C)(C)C[C@H]3C3=CCC5[C@@]6(C)CC[C@H](O[C@@H]7O[C@H](C(=O)O)[C@@H](O)[C@H](O[C@@H]8OC[C@@H](O)[C@H](O)[C@H]8O)[C@H]7O[C@@H]7O[C@H](CO)[C@H](O)[C@H](O)[C@H]7O)[C@@](C)(C=O)C6CC[C@@]5(C)[C@]3(C)C[C@H]4O)O[C@H](C)[C@H](OC3OC(C)C(OC4OCC(O)C(O)C4O)C(O)C3O)[C@@H]2O)C(O)C1O (stereo partly specified)
- viability (% of control) [1]: 87.3% [at 9.25 µM]
- viability, % of control [2]: 100% [at 9.25 µM]

SMILES: CC(C)[C@@H](C)/C=C/[C@@H](C)[C@H]1CC[C@H]2C3=CC=C4C[C@@H](O)CC[C@]4(C)[C@H]3CC[C@]12C
- Potency [1]: inactive
- Potency [2]: inactive

SMILES: Cc1cc2nc(NCCCO)n(CC(=O)c3cc(C(C)(C)C)c(O)c(C(C)(C)C)c3)c2cc1C
- Potency [1]: 8.2 µM (active)
- Potency [2]: 8.2 µM (active)

SMILES: C=C[C@]1(C)C[C@H](O)[C@@H]2[C@H](OC(=O)[C@@H]2C)C1/C(C)=C/O[C@@H]1O[C@H](CO)[C@@H](O)[C@H](O)[C@H]1O (stereo partly specified)
- Potency [1]: inactive
- Potency [2]: inactive

SMILES: C[C@]1(O)CC[C@@H]2C(C(=O)O)=CO[C@@H](O[C@@H]3O[C@H](COC(=O)c4ccc(O)cc4)[C@@H](O)[C@H](O)[C@H]3O)[C@@H]21
- Potency [1]: inactive
- Potency [2]: inactive

SMILES: CCCCN1CCCC[C@H]1C(=O)Nc1c(C)cccc1C
- Potency [1]: inactive
- Potency [2]: inactive

SMILES: C=C1C(=O)O[C@H]2C1CCC(C)=C1C(=O)C=C(C)[C@@]12O (stereo partly specified)
- Potency [1]: 7.31 µM (active)
- Potency [2]: 8.2 µM (active)

SMILES: C[C@@H](Oc1cc(-n2cnc3ccc(OC4CCN(C)CC4)cc32)sc1C(N)=O)c1ccccc1C(F)(F)F
- Potency [1]: 0.0184 µM (active)
- Potency [2]: 0.0092 µM (active)

SMILES: O=C(NCCN1CCC(n2c(=O)[nH]c3ccccc32)CC1)c1cc2cc(F)ccc2[nH]1
- Potency [1]: 18.4 µM (active)
- Potency [2]: 18.4 µM (active)

SMILES: C[C@@H]1O[C@@H](O[C@H]2[C@@H]3C=CO[C@@H](O[C@@H]4O[C@H](CO)[C@@H](O)[C@H](O)[C@H]4O)[C@@H]3[C@@]3(CO)O[C@@H]23)[C@H](OC(=O)/C=C/c2ccc(O)cc2)[C@H](O)[C@H]1O
- Potency [1]: inactive
- Potency [2]: inactive

SMILES: CC(C)C1CCC(CO)=CC1/C=C(\CO)C(=O)OCC1(O)CCC(C(C)C)C2C=C(C(=O)O)COC(=O)C21 (stereo unspecified)
- Potency [1]: inactive
- Potency [2]: inactive

SMILES: Oc1cccc(-c2nc(N3CCOCC3)c3sccc3n2)c1
- Potency [1]: 0.82 µM (active)
- Potency [2]: 2.06 µM (active)

SMILES: C/C(=C/CO)CC[C@@H]1[C@@]2(C)CCC[C@](C)(C(=O)O)C2CC[C@@]1(C)O (stereo partly specified)
- Potency [1]: inactive
- Potency [2]: inactive

SMILES: CC(=O)O[C@@H]1C[C@@H](OC(C)=O)C(C)(C)/C=C/[C@H](C)[C@H](OC(C)=O)[C@@]2(O)C[C@H](C)[C@H](OC(=O)c3ccccc3)[C@@H]2/C=C/1C
- Potency [1]: 0.968 µM (active)
- Potency [2]: 2.73 µM (active)

SMILES: CC[C@@H]([C@H](C)O)n1ncn(-c2ccc(N3CCN(c4ccc(OC[C@@H]5CO[C@@](Cn6cncn6)(c6ccc(F)cc6F)C5)cc4)CC3)cc2)c1=O
- Potency [1]: 11.9 µM (active)
- Potency [2]: 6.68 µM (active)

SMILES: O=S(=O)(Nc1ccccn1)c1ccc(N=Cc2c(O)[nH]c3ccc4ncsc4c23)cc1
- Potency [1]: 0.0944 µM (active)
- Potency [2]: 0.299 µM (active)

SMILES: COc1ccc(Oc2c(Cl)cnn(-c3cc(C)cc(C)c3)c2=O)cc1
- Potency [1]: 2.31 µM (active)
- Potency [2]: 2.06 µM (active)

SMILES: C/C(=N\N=C(N)N)c1cc(NC(=O)CCCCCCCCC(=O)Nc2cc(/C(C)=N/N=C(N)N)cc(/C(C)=N/N=C(N)N)c2)cc(/C(C)=N/N=C(N)N)c1
- Potency [1]: 18.4 µM (active)
- Potency [2]: 9.2 µM (active)

SMILES: CC(NC(=O)CC(=O)O)c1nc2ccccc2c(=O)[nH]1 (stereo unspecified)
- Potency [1]: inactive
- Potency [2]: inactive

SMILES: Cn1nccc1Nc1nccc(-c2ccn([C@H](CO)c3ccc(Cl)c(F)c3)c(=O)c2)n1
- Potency [1]: 7.31 µM (active)
- Potency [2]: 4.61 µM (active) and 6.61 µM (active)

SMILES: COC(=O)C[C@H]1C(C)(C)[C@H](OC(=O)C(C)C)[C@@]2(O)C(=O)[C@]1(C)C1CC[C@]3(C)C(CC(=O)O[C@H]3c3ccoc3)[C@]13O[C@@H]32 (stereo partly specified)
- Potency [1]: inactive
- Potency [2]: inactive

SMILES: OC[C@H]1O[C@@H](OC(CCCCc2ccc(O)cc2)CCc2ccc(O)cc2)[C@H](O)[C@@H](O)[C@@H]1O (stereo partly specified)
- Potency [1]: inactive
- Potency [2]: inactive

SMILES: COc1nc2ccc(Br)cc2cc1[C@@H](c1ccccc1)[C@@](O)(CCN(C)C)c1cccc2ccccc12
- Potency [1]: 6.51 µM (active)
- Potency [2]: 9.2 µM (active)

SMILES: CCC(C)(NC(=O)C(CCC(N)=O)NC(=O)C1CC(O)CN1C(=O)C(C)(C)NC(=O)C(C)(C)NC(=O)C(CC(C)C)NC(=O)CNC(=O)C(NC(=O)C(C)(C)NC(=O)C(C)(C)NC(=O)C(C)(C)NC(=O)C(Cc1ccccc1)NC(C)=O)C(C)C)C(=O)N1CC(O)CC1C(=O)NC(C)(C)C(=O)NC(CO)Cc1ccccc1 (stereo unspecified)
- Potency [1]: 1.74 µM (active)
- Potency [2]: 0.616 µM (active)

SMILES: C=C1CC[C@@H](O)[C@]2(C)C[C@H]3OC(=O)C(=C)[C@H]3CC12 (stereo partly specified)
- Potency [1]: 14.6 µM (active)
- Potency [2]: 6.51 µM (active)

SMILES: CC(=O)O[C@H]1[C@H](C)[C@@H](O)[C@H]2[C@@H]1C=C(C(=O)O)[C@H]1C[C@@H]3[C@H]([C@H]21)[C@H]1C(=O)O[C@@H]2CC[C@@]3(C)O[C@]1(O)[C@@H]2C
- Potency [1]: inactive
- Potency [2]: inactive

SMILES: CC1C(O)C(O)C2C(C(=O)OCCc3ccc(O)cc3)=COC(O[C@@H]3O[C@H](CO)[C@@H](O)[C@H](O)[C@H]3O)C12 (stereo partly specified)
- Potency [1]: inactive
- Potency [2]: inactive

SMILES: Cc1cc(C(=O)Nc2nc3cccc(Cl)c3n2C2CCCCN(C(=O)/C=C/CN(C)C)C2)ccn1 (stereo unspecified)
- Potency [1]: 5.17 µM (active)
- Potency [2]: 8.2 µM (active)

SMILES: Nc1nc(Cl)nc2c1ncn2C1OC(CO)C(O)C1F (stereo unspecified)
- Potency [1]: 0.116 µM (active)
- Potency [2]: 0.13 µM (active)

SMILES: COc1cc(CCO)ccc1O[C@@H]1O[C@H](CO)[C@@H](O)[C@H](O)[C@H]1O
- Potency [1]: inactive
- Potency [2]: inactive

SMILES: C=CC1(C)CC(OC(=O)/C(C)=C\COC(C)=O)C(C(=C)C(=O)O)C(O)C1C(=C)CO (stereo unspecified)
- Potency [1]: inactive
- Potency [2]: inactive

SMILES: O=c1[nH]cnc2c([C@@H]3N[C@H](CO)[C@@H](O)[C@H]3O)c[nH]c12
- Potency [1]: inactive
- Potency [2]: inactive

SMILES: COc1cc2c(c(OC)c1O)C(c1ccc(O)cc1)C1C(=O)OC3C(COC(=O)C1=C2)OC(CO)(OC1OC(COC(=O)/C=C/c2ccc(OC4OC(C)C(O)C(O)C4O)cc2)C(O)C(O)C1O)C3O (stereo unspecified)
- viability (% of control) [1]: 95.6% [at 9.25 µM]
- viability, % of control [2]: 81.2% [at 9.25 µM]

SMILES: CN1CCN(Cc2ccc(-c3cnc4[nH]cc(-c5ccc6[nH]ccc6c5)c4c3)cc2)CC1
- Potency [1]: 0.082 µM (active)
- Potency [2]: 0.146 µM (active)

SMILES: CSC(=O)OCC1=C[C@@H]2OC(=O)C3=CO[C@@H](O[C@@H]4O[C@H](CO)[C@@H](O)[C@H](O)[C@H]4O)[C@H]1[C@@H]32
- Potency [1]: inactive
- Potency [2]: inactive

SMILES: CC1=C(C(=O)Nc2cc(Cl)ccc2Cl)C(c2ccco2)C2=C(CCCC2=O)N1 (stereo unspecified)
- Potency [1]: 14.6 µM (active)
- Potency [2]: 16.4 µM (active)

SMILES: CC1OC(OC2C(OC3C(O[C@H]4CC[C@@]5(C)C(CC[C@]6(C)C5CC=C5C7CC(C)(C)CC(O)[C@]7(C)CC[C@]56C)C4(C)C)OC(C(=O)O)C(O)C3O)OCC(O)C2O)C(O)C(O)C1O (stereo partly specified)
- viability (% of control) [1]: 90.6% [at 9.25 µM]
- viability, % of control [2]: 94.4% [at 9.25 µM]

SMILES: CC1=CCC(C(C)(C)O[C@@H]2O[C@H](CO[C@@H]3O[C@@H](C)[C@H](O)[C@@H](O)[C@H]3O)[C@@H](O)[C@H](O)[C@H]2O)CC1 (stereo partly specified)
- Potency [1]: inactive
- Potency [2]: inactive

SMILES: C[C@]1(O)CC[C@@H]2C(C(=O)O)=CO[C@@H](O[C@@H]3O[C@H](COC(=O)/C=C/c4ccc(O)c(O)c4)[C@@H](O)[C@H](O)[C@H]3O)[C@@H]21
- Potency [1]: inactive
- Potency [2]: inactive

SMILES: C=CC(C)(O)CC/C=C(\C)C(=O)OC1CC2(C(=O)O)CCC3(C)C(=CCC4C5(C)CCC(OC6OC(COC7OCC(O)C(O)C7O)C(O)C(OC7OCC(O)C(O)C7O)C6OC6OC(CO)C(O)C(O)C6OC6OCC(O)C(O)C6O)C(C)(C)C5CCC43C)C2CC1(C)C (stereo unspecified)
- viability (% of control) [1]: 73.5% [at 9.25 µM]
- viability, % of control [2]: 68% [at 9.25 µM]

SMILES: CC(C)(CC(=O)N1CCCC1)NCC(=O)N1C[C@@H](F)C[C@H]1C#N
- Potency [1]: inactive
- Potency [2]: inactive

SMILES: CC(C)(O[C@@H]1O[C@H](CO)[C@@H](O)[C@H](O)[C@H]1O)C(OC(=O)/C=C\c1ccc(O)cc1)C(=O)OCc1ccc(O[C@@H]2O[C@H](CO)[C@@H](O)[C@H](O)[C@H]2O)cc1 (stereo partly specified)
- Potency [1]: inactive
- Potency [2]: inactive

SMILES: COc1cc([C@@H]2Oc3c(OC)cc(CCCO)cc3[C@@H]2CO[C@@H]2O[C@H](CO)[C@@H](O)[C@H](O)[C@H]2O)ccc1O
- Potency [1]: inactive
- Potency [2]: inactive

SMILES: O=C(O)c1ccnc2cc(-c3nc4ccccc4n3CCN3CCCCC3)sc12
- Potency [1]: inactive
- Potency [2]: inactive

From PubChem BioAssay (NCATS)
